This passage reports binding signal results from article PMC7819943, “Rice protein-binding microarrays: a tool to detect cis-acting elements near promoter regions in rice”.

In all, about 35,000 sequences were measured (“fluorescence intensity (a.u.)”: median about 10,000, highest 2% from about 52,000 on). This excerpt belongs to a sample that is enriched for the highest values.

This experiment deals with T1, OsWOX13 (Oryza sativa, UniProt Q5QMM3 1-267).
T1 sequence: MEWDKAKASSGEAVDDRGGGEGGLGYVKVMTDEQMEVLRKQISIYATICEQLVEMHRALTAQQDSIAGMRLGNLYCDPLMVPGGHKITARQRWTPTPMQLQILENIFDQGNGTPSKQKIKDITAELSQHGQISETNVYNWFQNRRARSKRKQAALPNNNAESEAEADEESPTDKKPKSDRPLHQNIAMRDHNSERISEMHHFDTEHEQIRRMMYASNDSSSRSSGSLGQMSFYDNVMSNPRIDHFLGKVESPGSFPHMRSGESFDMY
The experiment can be described thus: protein-binding microarray (RPBM); PBS, 2% BSA, 51.3 ng/ul salmon testes DNA, 50 uM zinc acetate, 200 nM TF, 25 C, 1 h; high values mean tight binding. As to conditions: protein: recombinant; tags: N-terminal polyhistidine and DsRed monomer fusion (pET32a); label: CyDye5-dUTP incorporated in the synthesized complementary strand; 3' TTTTT single-stranded linker to array surface; dsDNA, one strand shown. Summed up:
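Polyhistidine-tagged DsRed fusions of transcription factors, joined at the N-terminus, were expressed in E. coli BL21-CodonPlus and isolated on Ni–NTA. They were incubated at 200 nM for 1 h at 25 °C on a custom Agilent array, double-stranded and BSA-blocked, in PBS with 2% BSA, salmon testes DNA and 50 µM zinc acetate. The binding signal is per-feature fluorescence intensity (arbitrary units) read on an Axon 4000B scanner after washing.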
For the sequence “TGATTAAATTGCTTTAACTTTTATTTAATTTGTAGAAAATCGGAGTCACCTAGTGCAG”, the binding signal was 22500 fluorescence intensity (a.u.).
The figure for “ATGGATGACTGTGATATGATATCTTACACATCAATGATAGCGGAGTCACCTAGTGCAG” is 7720 fluorescence intensity (a.u.); for “AATGATTAGAATTTGGTAAAGTAGAGGACAAAGATAAAATCGGAGTCACCTAGTGCAG” it is 7910 fluorescence intensity (a.u.).
The figure for “TTTACACTATAATTATATTCACTTATACATTGTAATTACACGGAGTCACCTAGTGCAG” is 13800 fluorescence intensity (a.u.); for “TAGTGATTTGAAAATACGGGTGCAAACAATGGAGCAACAACGGAGTCACCTAGTGCAG” it is 3560 fluorescence intensity (a.u.).
Consider “AGTAAATTGGTGTATGATTAGATTAACATGTTAAATGTATCGGAGTCACCTAGTGCAG”, for which the binding signal was 53500 fluorescence intensity (a.u.).
On to “TCTCATTGACAAGCCAACAAACGCACAGTGTGACAAGCTCCGGAGTCACCTAGTGCAG”, for which the binding signal is 3600 fluorescence intensity (a.u.).
The figure for “TGCCATTGTCAATCTCTCTGCTCTCCTCATGTAACTGATGCGGAGTCACCTAGTGCAG” is 3180 fluorescence intensity (a.u.); for “AGAAATTGAACGTGATTAACGGGGAGGGCACTAGTGAGGCCGGAGTCACCTAGTGCAG” it is 53000 fluorescence intensity (a.u.).
As to “ACAGATTAATTAGGCTTAATATATTCATATCGCAGTTTACCGGAGTCACCTAGTGCAG”, the binding signal was 50500 fluorescence intensity (a.u.).
The figure for “TTAATAATTATTGTAAAATTTAATTTATATTTATTTGAATCGGAGTCACCTAGTGCAG” is 22600 fluorescence intensity (a.u.).
The figure for “GTTGATTTCACGACCTGCTCGCTGAGGAATGGAGGTCCAGCGGAGTCACCTAGTGCAG” is 3180 fluorescence intensity (a.u.).
The figure for “CTTAAATCATGATGATTTTATTGGTTGTTGGCATGCACAGCGGAGTCACCTAGTGCAG” is 30500 fluorescence intensity (a.u.); for “TACACGAGATTGGAGGCACTAGGCCTCAGTACATGGCACGCGGAGTCACCTAGTGCAG” it is 3870 fluorescence intensity (a.u.); for “ATAAATTGATGCCCAATTTTCGAAGATGCTCATAGGGGTGCGGAGTCACCTAGTGCAG” it is 52500 fluorescence intensity (a.u.).
Turning to “ACTATATAATTAAAATAGATTTCACCCGTTGCAACGCACGCGGAGTCACCTAGTGCAG”, the binding signal was 13300 fluorescence intensity (a.u.).
The figure for “ATTATGTAAATTTTGACTAATGTTTAGTCGAAGTGCAAGTCGGAGTCACCTAGTGCAG” is 8100 fluorescence intensity (a.u.); for “AGCTAGCTTTGACTAATCAATCAGCAGCTAATTTCAGTCTCGGAGTCACCTAGTGCAG” it is 13700 fluorescence intensity (a.u.).
The figure for “GTTTTATTCTGATTAAATTAAATGCCACAGGGACATTGTCCGGAGTCACCTAGTGCAG” is 9600 fluorescence intensity (a.u.); for “CTAATTGGCAAATTAAACAAAGAAGAAGAGGAAAGGAAGGCGGAGTCACCTAGTGCAG” it is 44700 fluorescence intensity (a.u.).
The figure for “AGGCCCAATTACTGATCGAAATTTCGATGATTTCGATCGACGGAGTCACCTAGTGCAG” is 18500 fluorescence intensity (a.u.); for “AACTTGAAACAATTTGATTTTGACTAAAGTCAAAACGTCTCGGAGTCACCTAGTGCAG” it is 4710 fluorescence intensity (a.u.); for “GGACAGATTAACTATCACTTAATTTCAGGTTTCCATGTATCGGAGTCACCTAGTGCAG” it is 22700 fluorescence intensity (a.u.).
For the sequence “TGTTGATTATAATTAAACACAACAAACAGACTCGAAGCAACGGAGTCACCTAGTGCAG”, the binding signal was 48200 fluorescence intensity (a.u.).
The figure for “TAAATTAATTAATTAGGTATAAATGTAATTAAGCACATCGCGGAGTCACCTAGTGCAG” is 55000 fluorescence intensity (a.u.); for “ACACAATCATTTATACAAAGCATATAATGGGCCTGTTCGGCGGAGTCACCTAGTGCAG” it is 6100 fluorescence intensity (a.u.).
As to “TGTTGGTGCTGTGATTAATTGGTAATCTGCTTTTACAAGCCGGAGTCACCTAGTGCAG”, the binding signal was 19800 fluorescence intensity (a.u.).
The figure for “TTAATTAATTAATTTTCTTCCTAAACATATCCGCTAATCCCGGAGTCACCTAGTGCAG” is 53500 fluorescence intensity (a.u.).
In the case of “TATGGTTAATTATGTATTTATCGACAACGGGATGTTCGTACGGAGTCACCTAGTGCAG”, the binding signal is 15000 fluorescence intensity (a.u.).
The figure for “TTTAATTAATCACGCGCTAATAGACTGCTCCGTTTTCCGTCGGAGTCACCTAGTGCAG” is 55800 fluorescence intensity (a.u.); for “TCATCTAATTAATTGGCAAGGTGATATGCGTCCCTGAAAACGGAGTCACCTAGTGCAG” it is 39500 fluorescence intensity (a.u.); for “TCCATTGATTGAGGAATAGTGCCAGCTTTAGATTTGCTCCCGGAGTCACCTAGTGCAG” it is 53400 fluorescence intensity (a.u.).
The figure for “AGAAAATTTAATCTTAAATATGGACATTACGAATGTACAACGGAGTCACCTAGTGCAG” is 4110 fluorescence intensity (a.u.); for “GAAAATAGTATGATTGAAAATGACGTAAAGTGAATAGACCCGGAGTCACCTAGTGCAG” it is 23000 fluorescence intensity (a.u.).
The figure for “AATATTAGATTGGCTATAGATGAATTGTAGCTAGTAGTTGCGGAGTCACCTAGTGCAG” is 54100 fluorescence intensity (a.u.); for “CTTAAAACAAATGATTGTTTACGTTCCGTCAATCATGCCCCGGAGTCACCTAGTGCAG” it is 21200 fluorescence intensity (a.u.).
On to “GCTTTCAATAAAACTTCATTAATTGAGGCTAAAATGTTACCGGAGTCACCTAGTGCAG”, for which the binding signal was 5100 fluorescence intensity (a.u.).
The figure for “ATTTTGGTTGATTTGTAAACAGAGGGATTAATTTGTGCATCGGAGTCACCTAGTGCAG” is 15400 fluorescence intensity (a.u.); for “TTGGTTGGTTGGTTGATTGCTCGCGCCCCGCGCGGTTGCGCGGAGTCACCTAGTGCAG” it is 6680 fluorescence intensity (a.u.).
The figure for “AGATAGATTAATATATGATAAATCACTAATATCAAATTTACGGAGTCACCTAGTGCAG” is 5780 fluorescence intensity (a.u.).
The figure for “AATTTGAAATTTCAAACTTAATTTTAACATTGATTTTGAGCGGAGTCACCTAGTGCAG” is 6660 fluorescence intensity (a.u.); for “GTTAATTAATTAGTTAGTACTAGCAAACATTGGCTAAAGTCGGAGTCACCTAGTGCAG” it is 55900 fluorescence intensity (a.u.); for “TGTAACTCTCGTATGTAATTGAGTAAAACATGTTGGTGCTCGGAGTCACCTAGTGCAG” it is 4540 fluorescence intensity (a.u.).
As for “CGTAATTGCATCTCTATTTTCATCTCTACTTCATTTCTCTCGGAGTCACCTAGTGCAG”, the binding signal is 37900 fluorescence intensity (a.u.).
